Assay results: PubChem BioAssay
This is one part of the list. Active and inactive are the calls of the source.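 Rule for the calls, unless noted: active = mean inhibition above about 50% in the one-dose retest (limit read from the data); inactive = the rest.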

How the values were obtained:
[1] = biological target: Sentrin-specific protease 8 (Homo sapiens) (UniProt Q96LD8); assay: human SENP8 peptidase blockers, hit retest – biochemical, luminescence, single concentration, confirmation (AID 488912;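 active = mean inhibition across replicates above about 50%, limit read from the data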); settings: Recombinant SENP8, Z-RLRGG-aminoluciferin luminescence, 60 min; at 12.5 µM; stronger effect = higher value
Chain of Sentrin-specific protease 8 (Homo sapiens) (Q96LD8 whole entry, looked up, the tested form may be a part): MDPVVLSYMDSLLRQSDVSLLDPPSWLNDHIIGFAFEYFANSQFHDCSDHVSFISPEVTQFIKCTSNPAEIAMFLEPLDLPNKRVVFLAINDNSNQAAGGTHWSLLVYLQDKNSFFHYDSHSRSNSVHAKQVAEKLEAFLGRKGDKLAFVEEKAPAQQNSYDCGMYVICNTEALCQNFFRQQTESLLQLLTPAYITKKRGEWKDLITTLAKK

[2] = biological target: Sentrin-specific protease 6 (Homo sapiens) (UniProt Q9GZR1); assay: inhibition of human SENP6 catalytic domain – biochemical, luminescence, single concentration, confirmation (AID 488915); settings: recombinant SENP6, Z-RLRGG-aminoluciferin luminescence; at 12.5 µM; stronger effect = higher value
Chain of Sentrin-specific protease 6 (Homo sapiens) (Q9GZR1 628-1112 limits assumed): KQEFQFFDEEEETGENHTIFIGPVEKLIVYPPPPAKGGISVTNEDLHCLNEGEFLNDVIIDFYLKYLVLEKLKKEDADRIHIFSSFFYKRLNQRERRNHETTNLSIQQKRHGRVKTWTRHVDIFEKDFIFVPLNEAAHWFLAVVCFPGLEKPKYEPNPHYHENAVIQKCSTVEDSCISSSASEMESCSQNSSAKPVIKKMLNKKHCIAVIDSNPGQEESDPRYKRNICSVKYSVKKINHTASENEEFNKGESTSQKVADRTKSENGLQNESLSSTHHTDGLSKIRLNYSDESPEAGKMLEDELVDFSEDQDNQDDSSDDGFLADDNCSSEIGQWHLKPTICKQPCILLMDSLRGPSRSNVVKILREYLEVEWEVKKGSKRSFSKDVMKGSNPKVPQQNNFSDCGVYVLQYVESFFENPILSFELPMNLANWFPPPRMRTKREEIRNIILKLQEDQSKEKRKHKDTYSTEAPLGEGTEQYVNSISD

[3] = biological target: Sentrin-specific protease 7 (Homo sapiens) (UniProt Q9BQF6); assay: human SENP7 peptidase blockers, hit retest – biochemical, luminescence, single concentration, confirmation (AID 488917); settings: recombinant SENP7, Z-RLRGG-aminoluciferin luminescence, 40 min; at 12.5 µM; stronger effect = higher value
Chain of Sentrin-specific protease 7 (Homo sapiens) (Q9BQF6 706-1050 limits assumed): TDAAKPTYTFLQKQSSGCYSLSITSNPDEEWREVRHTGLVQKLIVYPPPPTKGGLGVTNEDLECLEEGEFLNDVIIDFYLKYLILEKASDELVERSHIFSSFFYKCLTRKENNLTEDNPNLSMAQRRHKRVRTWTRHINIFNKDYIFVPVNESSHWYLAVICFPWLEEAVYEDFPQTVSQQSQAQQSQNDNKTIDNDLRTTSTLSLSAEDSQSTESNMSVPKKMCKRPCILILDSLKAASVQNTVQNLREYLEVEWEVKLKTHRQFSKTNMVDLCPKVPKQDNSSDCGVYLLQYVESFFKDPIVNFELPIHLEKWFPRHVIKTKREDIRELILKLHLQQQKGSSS

Caspase-3 (Homo sapiens) = Caspase-3 (Homo sapiens) (UniProt P42574); assay: human caspase-3 activity blockade, out-of-family – biochemical, single concentration, selectivity assay for SENP inhibitor project, confirmation (AID 488918;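 active = mean inhibition above about 50%, limit read from the data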;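 note: plate controls were enzyme with DMSO for no effect and wells without caspase-3 for full effect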); settings: purified caspase-3, Z-DEVD-aminoluciferin luminescence, 60 min; at 12.5 µM; stronger effect = higher value
Chain of Caspase-3 (Homo sapiens) (P42574 28-227 limits assumed): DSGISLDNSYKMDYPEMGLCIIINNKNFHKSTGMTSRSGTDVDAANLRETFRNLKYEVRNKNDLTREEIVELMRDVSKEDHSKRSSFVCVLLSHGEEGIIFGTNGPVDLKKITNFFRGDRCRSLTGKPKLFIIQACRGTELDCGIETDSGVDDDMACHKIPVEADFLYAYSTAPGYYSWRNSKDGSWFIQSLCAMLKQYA

[4] = Ultra-Glo luciferase signal interference – biochemical, single concentration, SENP8 reaction pre-completed, artefact control for SENP inhibitor project, confirmation (AID 488919;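 active = mean inhibition above about 50% when retested at one dose, limit read from the data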;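 note: plate controls were DMSO wells with completed reaction for no effect and substrate without enzyme for full effect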); settings: Pre-incubated SENP8/Z-RLRGG-aminoluciferin, luciferase luminescence interference; at 12.5 µM; stronger effect = higher value

Structure (SMILES) | inhibition [1] | inhibition [2] | inhibition [3] | inhibition (Caspase-3 (Homo sapiens)) | inhibition [4]
O=C(Nc1ccccc1C(=O)Nc1ccncc1)c1ccc([N+](=O)[O-])cc1 | 47.2% (inactive) | 57.2% (active) | 85.4% (active) | 65.1% (active) | 10.6% (inactive)
O=C(Nc1ccc(NC(=O)c2ccco2)c(Cl)c1)c1cccc([N+](=O)[O-])c1 | 8.7% (inactive) | 6.1% (inactive) | -6.7% (inactive) | -0.7% (inactive) | -0.2% (inactive)
C1=C(CCNc2ncnc3c2cnn3-c2ccccc2)CCCC1 | 2% (inactive) | 22% (inactive) | -1.5% (inactive) | 39.5% (inactive) | -4.4% (inactive)
Cc1sc(NC(=O)c2ccc3ncsc3c2)c(C(N)=O)c1C | -15.3% (inactive) | -7.6% (inactive) | -2.8% (inactive) | 3.3% (inactive) | -10.5% (inactive)
COc1ccccc1-c1nnc(-c2ccc(F)cc2)o1 | 33.8% (inactive) | 38.6% (inactive) | 73.8% (active) | 66.2% (active) | 60.3% (active)
COc1cc(NC(=O)COC(=O)c2ccc([N+](=O)[O-])s2)cc(OC)c1OC | 79.5% (active) | 86.7% (active) | 45.8% (inactive) | 18.4% (inactive) | 0.3% (inactive)
Cc1ccc(OC(=O)c2cc3ccccc3o2)cc1 | 50.7% (active) | 51.4% (active) | 90.8% (active) | 46.9% (inactive) | 64.7% (active)
Cc1cccc(-c2noc(-c3ccc(F)cc3)n2)c1 | 63.5% (active) | 69.8% (active) | 89.5% (active) | 80.6% (active) | 61.4% (active)
O=C(O)/C=C/C(=O)NNc1ccc([N+](=O)[O-])cc1 | 67.5% (active) | 65.4% (active) | 92.5% (active) | 88.6% (active) | 79.3% (active)
CCCCCc1ccc(-c2ccc(C(=O)O)cc2)nc1 | -2.1% (inactive) | 54.7% (active) | 76.9% (active) | 9.2% (inactive) | 63.9% (active)
O=C(O)c1ccc2c3c(cccc13)C(=O)N(OS(=O)(=O)c1ccccc1)C2=O | 36.6% (inactive) | 29.2% (inactive) | 68.5% (active) | 10.4% (inactive) | 53.8% (active)
O=c1[nH]c(CCl)nc2cc(-c3ccc(Cl)cc3)sc12 | 25.3% (inactive) | 45.5% (inactive) | 19.6% (inactive) | 28.2% (inactive) | 9.5% (inactive)
Cc1ccc(-n2ncc3c(Nc4cccc(C(=O)O)c4)ncnc32)cc1 | 93.9% (active) | 98.1% (active) | 102% (active) | 44.3% (inactive) | 83.5% (active)
O=[N+]([O-])c1ccc2nc(-c3ccccn3)[nH]c2c1 | 57.8% (active) | 56% (active) | 82.6% (active) | 81.5% (active) | 48.8% (inactive)
CCNc1nc(N)nc(Oc2ccc(OCC)nn2)n1 | 6.2% (inactive) | 8.1% (inactive) | -2% (inactive) | 3.8% (inactive) | 0.2% (inactive)
O=[N+]([O-])c1ccccc1N/N=C1\CCc2ccccc21 | -9.3% (inactive) | -5.8% (inactive) | -10.4% (inactive) | 0.7% (inactive) | -0.8% (inactive)
COc1ccc(CNC(=O)COc2ccccc2C(=O)c2cnn(-c3ccccc3)c2)cc1OC | 77.7% (active) | 76.1% (active) | 89.2% (active) | 61.9% (active) | 65.5% (active)
O=c1[nH]c(/C=C/c2cccc(Br)c2)nc2ccccc12 | 2.7% (inactive) | 1.4% (inactive) | 12.3% (inactive) | 17.6% (inactive) | 1% (inactive)
Cc1cccc(NC(=O)c2ccc3ccccc3n2)n1 | 76.6% (active) | 76.1% (active) | 93.6% (active) | 65.2% (active) | 51.2% (active)
Cc1cc(NC(=O)c2ccc(F)cc2)ccc1NC(=O)c1ccco1 | 78.9% (active) | 73.5% (active) | 93% (active) | 88.6% (active) | 14.8% (inactive)
Brc1ccccc1C1Nc2cccc3cccc(c23)N1 | -7.3% (inactive) | 3.3% (inactive) | -9.3% (inactive) | 1.1% (inactive) | 3.4% (inactive)
Cc1ccc(O)c(CNc2nc3ccccc3n2C)c1 | -5% (inactive) | -7.9% (inactive) | 7.6% (inactive) | 8.9% (inactive) | -0.5% (inactive)
COc1ccc(/C=C/c2noc(-c3ccccc3OC(C)=O)n2)cc1 | 55.1% (active) | 87.7% (active) | 94.5% (active) | 77% (active) | 22.7% (inactive)
O=C(OCc1ccccc1F)c1ccc2c(c1)OCCO2 | 87.8% (active) | 88.5% (active) | 98.8% (active) | 74.5% (active) | 78.6% (active)
O=C1/C(=C/c2cccs2)CCC1C1CCCC1 (stereo not given) | 50.9% (active) | 52.1% (active) | 50.7% (active) | 60.9% (active) | 36.6% (inactive)

Structure (SMILES) | inhibition [1] | inhibition [2] | inhibition [3] | inhibition (Caspase-3 (Homo sapiens)) | inhibition [4]
Cc1cc(C(=O)Nc2nnc(C3CC3)s2)c(C)s1 | 63.4% (active) | 80.8% (active) | 94.1% (active) | 83.7% (active) | 16.4% (inactive)
O=c1c2c(nc3cc(-c4cccc(Cl)c4)[nH]n13)CCCC2 | -9.4% (inactive) | 0% (inactive) | 21.5% (inactive) | 41.6% (inactive) | -4.6% (inactive)
CSC1=N/C(=C\C=C\c2cccs2)C(=O)S1 | 69.4% (active) | 75.6% (active) | 85.3% (active) | 68.1% (active) | 52.2% (active)
CCOC(=O)c1sc(NC(=O)c2ccncc2)nc1C | 0.5% (inactive) | 74.8% (active) | 90.8% (active) | 84.4% (active) | 20% (inactive)
O=C(Nc1ccc(Cl)cc1)c1ccsn1 | 49.7% (inactive) | 46.8% (inactive) | 78.1% (active) | 60.3% (active) | 51.9% (active)
COc1ccc(-n2ncc3c(SCC(=O)NNC(C)=O)ncnc32)cc1 | 11.5% (inactive) | 48.8% (inactive) | 11.2% (inactive) | 51.3% (active) | 5.9% (inactive)
Cc1cccc(OCC(=O)Nc2ccccc2F)c1 | 20.8% (inactive) | 30.1% (inactive) | 72.8% (active) | 62.7% (active) | 35.2% (inactive)
Cc1ccc(S(=O)(=O)Nc2nc3ccccc3nc2N2CCc3ccccc3C2)cc1 | -9.3% (inactive) | -1.3% (inactive) | -5.2% (inactive) | 4.5% (inactive) | 4.3% (inactive)
CCc1noc(C)c1C(=O)Nc1nc2ccc(OC)cc2s1 | 45.2% (inactive) | 42.8% (inactive) | 78.3% (active) | 58.3% (active) | 19.6% (inactive)
Nc1ccc(-c2nnc(-c3ccc(-c4ccccc4)cc3)o2)cc1 | 11.8% (inactive) | 10.8% (inactive) | 32.4% (inactive) | 6.5% (inactive) | -0.8% (inactive)
O=C(/C=C/c1ccco1)Nc1ccc(Oc2ccccc2)cc1 | 51% (active) | 64.2% (active) | 89.4% (active) | 40.7% (inactive) | 38.3% (inactive)
COc1ccc(C(=O)Nc2ccc(F)cc2F)cc1 | -4.2% (inactive) | 60.2% (active) | 87.6% (active) | 87.1% (active) | 67.9% (active)
Oc1cccc2ccc(/C=C/c3ccc(Br)s3)nc12 | 31.2% (inactive) | 63.9% (active) | 52.2% (active) | 59.9% (active) | 9.6% (inactive)
O=c1oc2cc(O)ccc2cc1-c1ccc(F)cc1 | 98.4% (active) | 99.7% (active) | 103% (active) | 98.2% (active) | 95.4% (active)
O=C(Nc1nnc(SCc2ccccc2)s1)c1ccco1 | 6.7% (inactive) | 40.5% (inactive) | 23.6% (inactive) | 61.1% (active) | 13.1% (inactive)
Cc1ccccc1Nc1nc(-c2cccnc2)cs1 | 70.3% (active) | 66.9% (active) | 86.9% (active) | 52.8% (active) | 69.4% (active)
COc1ccc(C(=O)Nc2ccccc2C(=O)N/N=C/c2ccccc2OC)cc1 | 4% (inactive) | 43.4% (inactive) | 52.6% (active) | 83.9% (active) | 15.2% (inactive)
O=c1c(-c2ccccc2)coc2cc(O)ccc12 | 61.7% (active) | 60.2% (active) | 88.2% (active) | 85.9% (active) | 74.8% (active)
Cc1ccc(C(=O)O/N=C(\N)c2ccccn2)cc1Cl | 38.5% (inactive) | 81.3% (active) | 27.2% (inactive) | 53.7% (active) | 50.2% (active)
O=C(Nc1ccccc1Cl)Nc1cccc2cccnc12 | 35.6% (inactive) | 37.2% (inactive) | 75.2% (active) | 25.9% (inactive) | 32.6% (inactive)
c1ccc(Nc2nc(-c3ccncc3)cs2)nc1 | 84.9% (active) | 85.1% (active) | 97.3% (active) | 84% (active) | 45.3% (inactive)
Cc1ccc(/C=N/NC(=O)c2cc3ccccc3cc2O)o1 | 67% (active) | 65.9% (active) | 89.2% (active) | 76.8% (active) | 77.6% (active)
Cc1[nH]n(-c2ccc([N+](=O)[O-])cc2)c(=O)c1C=NCCN1CCN(C(=O)c2ccccc2F)CC1 | 20.7% (inactive) | 17.1% (inactive) | 3.9% (inactive) | 37.1% (inactive) | 49.3% (inactive)
O=C(Nc1ccncc1)c1cc2ccccc2o1 | 49.1% (inactive) | 44% (inactive) | 76.1% (active) | 75.6% (active) | 49.3% (inactive)
N=c1c2c3c(sc2nc2n1CCCCC2)CCCC3 | 10.9% (inactive) | 8.4% (inactive) | 10.6% (inactive) | 11.1% (inactive) | 11.6% (inactive)
